# Measured values published in PubChem BioAssay (NCI).
# Compounds without any hit were thinned out: in the full panel of roughly 79,000, 15% have a hit. Unmarked numbers belong to inactive results. Activity calls are given as the source filed them. No stated cut-off is given here; in the data, active means growth inhibition above about 70%; inactive means the rest.
# What was measured:
# [1] = NCI Yeast Anticancer Drug Screen. Data for the rad52 strain (AID 147);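 further: 0% = growth of vehicle-treated control cultures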; details: S. cerevisiae rad52 mutant growth inhibition, active compounds read high
# Procedure, shortened: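 Screen used a yeast mutant impaired in DNA repair. After compound exposure, growth was measured. Values reflect inhibition compared with vehicle-treated cells.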
# [2] = NCI Yeast Anticancer Drug Screen. Data for the wt1 strain (AID 149);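 further: 0% = growth of vehicle-treated wt1 cultures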; details: S. cerevisiae wt1 strain (SPY 50644) growth inhibition, active compounds read high
# Procedure, shortened: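 Measured: growth of wt1 yeast under compound versus vehicle treatment, reported as inhibition.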
# [3] = NCI Yeast Anticancer Drug Screen. Data for the rad50EPP+ strain (AID 151);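 further: 0% = growth of vehicle-treated control cultures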; details: S. cerevisiae rad50 mutant strain, active compounds read high
# Procedure, shortened: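 Exposing the rad50EPP+ strain to each compound, growth was compared with vehicle-only cultures to give inhibition.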
# [4] = NCI Yeast Anticancer Drug Screen. Data for the mgt1 strain (AID 153); details: S. cerevisiae mgt1 mutant growth inhibition, active compounds read high
# Procedure, shortened: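 Genetically defined yeast (mgt1) treated with compound; inhibition of growth expressed against vehicle-treated controls.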
# [5] = NCI Yeast Anticancer Drug Screen. Data for the rad50 strain (AID 155);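 further: 0% = growth of vehicle-only cultures of the same strain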; details: S. cerevisiae rad50 strain growth inhibition, active compounds read high
# Procedure, shortened: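 Growth of the mutant yeast was measured after compound exposure and referenced to vehicle-treated cultures.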
# [6] = NCI Yeast Anticancer Drug Screen. Data for the mec2-1 strain (AID 157); details: S. cerevisiae mec2-1 strain, active compounds read high
# Procedure, shortened: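 Readout is yeast growth inhibition, normalised to vehicle-treated controls, in the mec2-1 strain exposed to compound.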
# [7] = NCI Yeast Anticancer Drug Screen. Data for the rad14 strain (AID 159);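 further: 0% = growth of vehicle-treated control cultures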; details: S. cerevisiae rad14 strain growth inhibition, active compounds read high
# Procedure, shortened: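 Here, inhibition of yeast growth was measured after compound exposure, using a strain with a genetic defect in DNA damage repair and vehicle-treated cultures as the reference.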
# [8] = NCI Yeast Anticancer Drug Screen. Data for the sgs1 mgt1 strain (AID 161);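 further: 0% = growth of cultures given vehicle only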; details: S. cerevisiae sgs1 mgt1 strain, active compounds read high
# Procedure, shortened: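 This yeast growth screen uses a strain with defined DNA-repair lesions; compound-treated growth is compared with vehicle-treated growth.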
# [9] = NCI Yeast Anticancer Drug Screen. Data for the CLN2oe strain (AID 163);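 further: 0% = growth of vehicle-only control cultures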; details: S. cerevisiae CLN2oe strain, active compounds read high
# Procedure, shortened: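 Values reflect how much compound exposure reduced yeast growth, referenced to vehicle-exposed cells. Assay organism is a strain with a defined genetic change affecting cell-cycle control.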
# [10] = NCI Yeast Anticancer Drug Screen. Data for the cln2 rad14 strain (AID 165);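 further: 0% = growth equal to vehicle treated cultures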; details: S. cerevisiae cln2 rad14 strain, active compounds read high
# Procedure, shortened: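 Relative to vehicle controls, growth inhibition of compound-treated cln2 rad14 yeast was recorded.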
# [11] = NCI Yeast Anticancer Drug Screen. Data for the bub3 strain (AID 167); details: S. cerevisiae bub3 mutant strain, active compounds read high
# Procedure, shortened: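 Whole-cell yeast assay. The mutant strain was incubated with compounds, and growth inhibition was determined by comparison with vehicle-treated cells.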
# [12] = NCI Yeast Anticancer Drug Screen. Data for the wt2 strain (AID 169);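 further: 0% = growth of vehicle-treated yeast cultures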; details: S. cerevisiae wt2 strain growth inhibition, active compounds read high
# Procedure, shortened: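 Values express reduction in yeast growth under compound treatment, referenced to vehicle-treated cells.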
# [13] = NCI Yeast Anticancer Drug Screen. Data for the mlh1 strain (AID 171);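 further: 0% = growth of vehicle-treated control cultures of the same strain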; details: S. cerevisiae mlh1 strain growth inhibition, active compounds read high
# Procedure, shortened: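 Steps: expose the defined-mutant yeast strain to compound; expose a parallel culture to vehicle; measure growth; express compound effect as inhibition relative to the vehicle culture.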
# [14] = NCI Yeast Anticancer Drug Screen. Data for the sgs1 strain (AID 173);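 further: 0% = growth of vehicle-only control cultures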; details: S. cerevisiae sgs1 mutant, active compounds read high
# Procedure, shortened: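 Treat defined-mutant yeast with compound; measure growth; calculate inhibition relative to vehicle-treated cells.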
# [15] = NCI Yeast Anticancer Drug Screen. Data for the mlh1 rad18 strain (AID 175); details: S. cerevisiae mlh1 rad18 strain growth inhibition, active compounds read high
# Procedure, shortened: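 Test agents were incubated with a yeast strain of defined genotype (DNA damage repair defect). Inhibition of growth was derived by comparison with vehicle-exposed cultures.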
# [16] = NCI Yeast Anticancer Drug Screen. Data for the rad18 strain (AID 177); details: S. cerevisiae rad18 mutant growth inhibition, active compounds read high
# Procedure, shortened: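 A genetically defined yeast mutant impaired in DNA damage repair was treated with test compounds, then its growth was measured against cultures receiving vehicle alone.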
# [17] = at 5.0 µM (retest, dose inferred, filed as 0.5)
# [18] = at 50.0 µM (retest, dose inferred, filed as 5.0)
smiles,measurement,setting,value
Cc1csc(=S)n1OC(=O)NC1CCCCC1,growth inhibition,[1]; at 1.2 µM,-54%
same,growth inhibition,[1]; at 3.7 µM,63%
same,growth inhibition,[1]; at 11.0 µM,99% (active)
same,growth inhibition,[1]; at 33.0 µM,99% (active)
same,growth inhibition,[1]; at 100.0 µM,99% (active)
same,growth inhibition,[2]; at 1.2 µM,-5%
same,growth inhibition,[2]; at 3.7 µM,97% (active)
same,growth inhibition,[2]; at 11.0 µM,99% (active)
same,growth inhibition,[2]; at 33.0 µM,100% (active)
same,growth inhibition,[2]; at 100.0 µM,99% (active)
same,growth inhibition,[3]; at 1.2 µM,-23%
same,growth inhibition,[3]; at 3.7 µM,99% (active)
same,growth inhibition,[3]; at 11.0 µM,99% (active)
same,growth inhibition,[3]; at 33.0 µM,99% (active)
same,growth inhibition,[3]; at 100.0 µM,99% (active)
same,growth inhibition,[4]; at 1.2 µM,18%
same,growth inhibition,[4]; at 3.7 µM,99% (active)
same,growth inhibition,[4]; at 11.0 µM,100% (active)
same,growth inhibition,[4]; at 33.0 µM,100% (active)
same,growth inhibition,[4]; at 100.0 µM,99% (active)
same,growth inhibition,[5]; at 1.2 µM,-2%
same,growth inhibition,[5]; at 3.7 µM,98% (active)
same,growth inhibition,[5]; [17],94% (active)
same,growth inhibition,[5]; at 11.0 µM,99% (active)
same,growth inhibition,[5]; at 33.0 µM,98% (active)
same,growth inhibition,[5]; [18],98% (active)
same,growth inhibition,[5]; at 50.0 µM,92.5% (active)
same,growth inhibition,[5]; at 100.0 µM,98% (active)
same,growth inhibition,[6]; at 1.2 µM,-11%
same,growth inhibition,[6]; at 3.7 µM,93% (active)
same,growth inhibition,[6]; [17],-3%
same,growth inhibition,[6]; at 11.0 µM,99% (active)
same,growth inhibition,[6]; at 33.0 µM,93% (active)
same,growth inhibition,[6]; [18],99% (active)
same,growth inhibition,[6]; at 50.0 µM,94.2% (active)
same,growth inhibition,[6]; at 100.0 µM,95% (active)
same,growth inhibition,[7]; at 1.2 µM,-8%
same,growth inhibition,[7]; at 3.7 µM,96% (active)
same,growth inhibition,[7]; at 11.0 µM,99% (active)
same,growth inhibition,[7]; at 33.0 µM,99% (active)
same,growth inhibition,[7]; at 100.0 µM,98% (active)
same,growth inhibition,[8]; [17],32%
same,growth inhibition,[8]; [18],96% (active)
same,growth inhibition,[8]; at 50.0 µM,93.5% (active)
same,growth inhibition,[9]; at 1.2 µM,-6%
same,growth inhibition,[9]; at 3.7 µM,99% (active)
same,growth inhibition,[9]; at 11.0 µM,100% (active)
same,growth inhibition,[9]; at 33.0 µM,100% (active)
same,growth inhibition,[9]; at 100.0 µM,100% (active)
same,growth inhibition,[10]; [17],83% (active)
same,growth inhibition,[10]; [18],98% (active)
same,growth inhibition,[10]; at 50.0 µM,92.2% (active)
same,growth inhibition,[11]; at 1.2 µM,3%
same,growth inhibition,[11]; at 3.7 µM,99% (active)
same,growth inhibition,[11]; [17],99% (active)
same,growth inhibition,[11]; at 11.0 µM,99% (active)
same,growth inhibition,[11]; at 33.0 µM,100% (active)
same,growth inhibition,[11]; [18],97% (active)
same,growth inhibition,[11]; at 50.0 µM,91.8% (active)
same,growth inhibition,[11]; at 100.0 µM,99% (active)
same,growth inhibition,[12]; at 1.2 µM,-23%
same,growth inhibition,[12]; at 3.7 µM,97% (active)
same,growth inhibition,[12]; at 11.0 µM,99% (active)
same,growth inhibition,[12]; at 33.0 µM,99% (active)
same,growth inhibition,[12]; at 100.0 µM,99% (active)
same,growth inhibition,[13]; at 1.2 µM,8%
same,growth inhibition,[13]; at 3.7 µM,99% (active)
same,growth inhibition,[13]; at 11.0 µM,100% (active)
same,growth inhibition,[13]; at 33.0 µM,99% (active)
same,growth inhibition,[13]; at 100.0 µM,98% (active)
same,growth inhibition,[14]; at 1.2 µM,-42%
same,growth inhibition,[14]; at 3.7 µM,98% (active)
same,growth inhibition,[14]; at 11.0 µM,99% (active)
same,growth inhibition,[14]; at 33.0 µM,100% (active)
same,growth inhibition,[14]; at 100.0 µM,99% (active)
same,growth inhibition,[15]; [17],97% (active)
same,growth inhibition,[15]; [18],98% (active)
same,growth inhibition,[15]; at 50.0 µM,92.1% (active)
same,growth inhibition,[16]; at 1.2 µM,-11%
same,growth inhibition,[16]; at 3.7 µM,94% (active)
same,growth inhibition,[16]; at 11.0 µM,98% (active)
same,growth inhibition,[16]; at 33.0 µM,98% (active)
same,growth inhibition,[16]; at 100.0 µM,98% (active)
CCCCCCCCCCCC(O)S(=O)(=O)O (stereo unspecified),growth inhibition,[1]; at 1.2 µM,0%
same,growth inhibition,[1]; at 3.7 µM,0%
same,growth inhibition,[1]; at 11.0 µM,-3%
same,growth inhibition,[1]; at 33.0 µM,2%
same,growth inhibition,[1]; at 100.0 µM,55%
same,growth inhibition,[2]; at 1.2 µM,-2%
same,growth inhibition,[2]; at 3.7 µM,-1%
same,growth inhibition,[2]; at 11.0 µM,-4%
same,growth inhibition,[2]; at 33.0 µM,1%
same,growth inhibition,[2]; at 100.0 µM,15%
same,growth inhibition,[3]; at 1.2 µM,7%
same,growth inhibition,[3]; at 3.7 µM,3%
same,growth inhibition,[3]; at 11.0 µM,7%
same,growth inhibition,[3]; at 33.0 µM,15%
same,growth inhibition,[3]; at 100.0 µM,58%
same,growth inhibition,[4]; at 1.2 µM,-3%
same,growth inhibition,[4]; at 3.7 µM,0%
same,growth inhibition,[4]; at 11.0 µM,-2%
same,growth inhibition,[4]; at 33.0 µM,-1%
same,growth inhibition,[4]; at 100.0 µM,70% (active)
same,growth inhibition,[5]; at 1.2 µM,4%
same,growth inhibition,[5]; at 3.7 µM,3%
same,growth inhibition,[5]; [17],-13%
same,growth inhibition,[5]; at 11.0 µM,-2%
same,growth inhibition,[5]; at 33.0 µM,2%
same,growth inhibition,[5]; [18],20%
same,growth inhibition,[5]; at 50.0 µM,-3.6%
same,growth inhibition,[5]; at 100.0 µM,50%
same,growth inhibition,[6]; at 1.2 µM,-1%
same,growth inhibition,[6]; at 3.7 µM,0%
same,growth inhibition,[6]; [17],-17%
same,growth inhibition,[6]; at 11.0 µM,-2%
same,growth inhibition,[6]; at 33.0 µM,-1%
same,growth inhibition,[6]; [18],-23%
same,growth inhibition,[6]; at 50.0 µM,37.9%
same,growth inhibition,[6]; at 100.0 µM,74% (active)
same,growth inhibition,[7]; at 1.2 µM,3%
same,growth inhibition,[7]; at 3.7 µM,4%
same,growth inhibition,[7]; at 11.0 µM,2%
same,growth inhibition,[7]; at 33.0 µM,10%
same,growth inhibition,[7]; at 100.0 µM,95% (active)
same,growth inhibition,[8]; [17],-10%
same,growth inhibition,[8]; [18],17%
same,growth inhibition,[8]; at 50.0 µM,0.05%
same,growth inhibition,[9]; at 1.2 µM,-2%
same,growth inhibition,[9]; at 3.7 µM,-1%
same,growth inhibition,[9]; at 11.0 µM,-2%
same,growth inhibition,[9]; at 33.0 µM,-2%
same,growth inhibition,[9]; at 100.0 µM,66%
same,growth inhibition,[10]; [17],-5%
same,growth inhibition,[10]; [18],6%
same,growth inhibition,[10]; at 50.0 µM,-14.4%
same,growth inhibition,[11]; at 1.2 µM,1%
same,growth inhibition,[11]; at 3.7 µM,-1%
same,growth inhibition,[11]; [17],0%
same,growth inhibition,[11]; at 11.0 µM,-2%
same,growth inhibition,[11]; at 33.0 µM,0%
same,growth inhibition,[11]; [18],59%
same,growth inhibition,[11]; at 50.0 µM,7.55%
same,growth inhibition,[11]; at 100.0 µM,12%
same,growth inhibition,[12]; at 1.2 µM,-4%
same,growth inhibition,[12]; at 3.7 µM,-9%
same,growth inhibition,[12]; at 11.0 µM,-7%
same,growth inhibition,[12]; at 33.0 µM,-11%
same,growth inhibition,[12]; at 100.0 µM,98% (active)
same,growth inhibition,[13]; at 1.2 µM,0%
same,growth inhibition,[13]; at 3.7 µM,0%
same,growth inhibition,[13]; at 11.0 µM,-2%
same,growth inhibition,[13]; at 33.0 µM,3%
same,growth inhibition,[13]; at 100.0 µM,94% (active)
same,growth inhibition,[14]; at 1.2 µM,1%
same,growth inhibition,[14]; at 3.7 µM,-2%
same,growth inhibition,[14]; at 11.0 µM,-12%
same,growth inhibition,[14]; at 33.0 µM,6%
same,growth inhibition,[14]; at 100.0 µM,96% (active)
same,growth inhibition,[15]; [17],7%
same,growth inhibition,[15]; [18],39%
same,growth inhibition,[15]; at 50.0 µM,17.4%
same,growth inhibition,[16]; at 1.2 µM,1%
same,growth inhibition,[16]; at 3.7 µM,1%
same,growth inhibition,[16]; at 11.0 µM,-2%
same,growth inhibition,[16]; at 33.0 µM,-1%
same,growth inhibition,[16]; at 100.0 µM,90% (active)
